Screening data from PubChem BioAssay.
Compounds with a hit are over-represented: about 3.3% of the library has one in this group of screens.
HBB splice mod: alters splicing of the hemoglobin beta chain. AID 925. Potency, µM (doses to about 46.1 µM), for inactives: at the highest dose activation, hits mostly activators. HBB splicing reporter cell assay, activation; EGFP reporter with mutant IVS2-654 intron; response scale: normalised to 500 nM splice-correcting PNA. 65,000 compounds, 0.06% hits; note: potency is the fitted concentration of half-maximal effect; 0% is about no effect
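HeLa cells stably expressing EGFP interrupted by mutant beta-globin intron 2 (IVS2-654), 500/well in 2% FCS. Treated with compound for 2 days at 37C. Splicing correction scored as total well GFP intensity (488 nm excitation, 500-520 nm emission); 500 nM antisense PNA served as control.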
Bst PK mod: alters activity of Bacillus stearothermophilus pyruvate kinase; Potency, µM; 51,000 compounds, 1.2% hits; purified pyruvate kinase, luminescence ATP production; ribose 5-phosphate activator present at AC10; in the data active = potency below about 11 µM; inconclusive = mostly about 12 µM to 25 µM;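 the screen sought inhibitors and activators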;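 note: potency is the fitted concentration of half-maximal effect; scaled between full activation by ribose 5 phosphate and full inhibition by luteolin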
GFP derepression: epigenetic GFP locus derepression in mouse cells; Potency, µM (series often up to 46.1 µM), without a hit: at the top dose GFP derepression (activation); mouse C127i GFP locus derepression, cytometry, 30 h; 68,000 compounds, 0.09% hits; note: % of control where 0% means no effect
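Read-out is the number of GFP-positive cells, scored as fluorescent objects 20 to 120 um wide, reflecting derepression of a silenced CMV-GFP reporter in murine C127i cells after 30 h compound exposure at 37 C.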
GBA mod: modulators of human glucocerebrosidase; AID 360; 48,000 compounds, 1.1% hits; Potency, µM; purified enzyme, resorufin glucoside fluorescence (screen aimed at inhibitors), 20 min; in the data active = potency below about 15 µM; inconclusive = mostly about 16 µM to 33 µM;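 note: potency is the fitted concentration of half-maximal effect; the screen sought inhibitors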
Target sequence (P04062 whole entry, looked up): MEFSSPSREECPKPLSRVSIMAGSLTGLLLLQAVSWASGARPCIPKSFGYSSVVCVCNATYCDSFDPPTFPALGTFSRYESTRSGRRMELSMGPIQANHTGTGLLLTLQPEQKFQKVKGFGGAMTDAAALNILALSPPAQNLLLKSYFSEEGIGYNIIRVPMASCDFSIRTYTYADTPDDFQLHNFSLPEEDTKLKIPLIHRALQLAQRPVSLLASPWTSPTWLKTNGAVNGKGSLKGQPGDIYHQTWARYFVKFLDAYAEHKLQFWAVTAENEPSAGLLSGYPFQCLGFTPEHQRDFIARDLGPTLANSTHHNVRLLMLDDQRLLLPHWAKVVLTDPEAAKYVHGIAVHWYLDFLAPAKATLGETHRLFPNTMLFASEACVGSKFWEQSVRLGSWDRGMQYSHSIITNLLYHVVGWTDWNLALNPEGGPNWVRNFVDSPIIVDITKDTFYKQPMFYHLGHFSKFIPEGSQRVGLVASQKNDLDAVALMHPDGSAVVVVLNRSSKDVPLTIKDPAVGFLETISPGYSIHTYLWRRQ
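Wild-type enzyme at 0.2 nM final in 50mM citric acid/KH2PO4, 10mM sodium taurocholate, 0.01% tween-20, pH 5.9, with resorufin beta-D-glucopyranoside at 30 uM final. Compounds titrated, 20 min at RT, red fluorescence read; AC50 from titration.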
Luciferase inh: firefly luciferase inhibition | purified firefly luciferase, luminescence, 8 min | Potency, µM (top dose mostly 57.1 µM), for the others: at the top dose activity change, negative = inhibition, actives largely listed as inhibitors | 72,000 compounds, 2.2% hits; note: potency is the fitted concentration of half-maximal effect; % is set by controls: 0 for no effect and ±100 for the full control effect; nearly all actives have a fitted effect of over 40% in size
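Luminescence read-out after 8 min at room temperature; enzyme reaction used luciferin plus 10 uM ATP (linear range) in imidazole buffer pH 7.2 with KCl, MgCl2, Tween 20 and BSA. Each sample was run as a titration.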
Ub-GFP proteasome: proteasome inhibitors stabilizing ubiquitin-GFP reporter | Ubiquitin-GFP reporter cells, proteasome inhibition, GFP fluorescence; response scale: untreated = 0%, 10 µM MG-132 = 100% | Potency, µM (titrated, usually from 45.9 µM), inactives show at the highest dose activation (GFP accumulation), most hits filed as activators | 67,000 tested, under 10 active; active = well fitted activation curve with a large enough effect, not every such curve was filed as active; inconclusive = small, poorly fitted or top-dose-only effect, or another doubt; inactive = no such curve, though single readings can be large or run the other way; note: potency is the fitted concentration of half-maximal effect
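U2OS cells expressing ubiquitin(G76V)-GFP, seeded overnight in 0.5% FBS medium, then treated 4 hr at 37 C across 46 uM to 2.9 nM. GFP-positive cells counted by laser cytometry (488 ex/515 em); %activity scaled between basal and 10 uM MG-132.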
The depositor's hits bear a star; i = inactive; ? = inconclusive; / = no result given; [ ] = dose if it differs, or a comment. Unless noted, calls come from the whole dose curve; as a rule, active = well fitted curve in the direction sought with a large enough effect; inconclusive = small, poorly fitted or top-dose-only effect, or another doubt; inactive = no such curve, though single readings can be large; an effect the other way counts as inactive or inconclusive.

SMILES	HBB splice mod	Bst PK mod	GFP derepression	GBA mod	Luciferase inh	Ub-GFP proteasome
O=C(OCC(=O)c1c[nH]c2ccccc12)c1ccco1	1%[1.84 µM]	?	-4%	>77	16µM*	-2%
Cc1ccc2nc(-c3cccc(NC(=O)c4ccco4)c3)[nH]c2c1	-1%	6.4*	-2%	>77	10µM*	14%
CC(=O)O[C@@H]1CC(C)=C2[C@H]1[C@H](C)CC[C@H]2/C=C(\C)C(=O)O	0%	/	/	/	/	/
CC(=O)O[C@@H]1CC[C@]2(C)[C@H]3CC[C@]4(C)[C@H](C[C@H]5CCCC[C@@]54C(C)=O)[C@@H]3CC(=O)[C@@]2(O)C1	/	/	-5%[9.22 µM]	/	2%[11.4 µM]	-4%
Nc1nc(-c2ccc3c(c2)CCCC3)cs1	-4%	?	4%	i	13µM*	2%
CS(=O)(=O)Nc1cccc(-c2nccc(NCc3ccccc3)n2)c1	-1%	/	-3%[9.22 µM]	/	1%[2.29 µM]	-5%
N#Cc1nc(-c2ccc(OCc3ccc(Cl)cc3)cc2)oc1N1CCOCC1	1%	>57	0%	>77	1%	-5%
O=C(CSc1nc2ccccc2o1)Nc1nc2ccccc2s1	/	>57	1%	>77	1%	0%
CCOC(=O)c1ccc2nc(NC(=O)c3ccco3)sc2c1	/	i	-3%	?	16µM*	-7%
COCCN(CCOC)c1ncnc2c1cnn2-c1ccc(Cl)cc1	0%	/	2%	>77	-18%	-3%
COc1cc(/C=C\C(=O)N2CCCCC2=O)cc(OC)c1OC	/	/	-2%[9.22 µM]	/	1%[11.4 µM]	-5%
CC(=O)c1cccc(NC(=O)Nc2ccc(C(=O)N3CCCC3)cc2)c1	-1%	/	-3%	>77	2.5µM*	-3%
O=C(Nc1ccc(-c2nc3ccccc3[nH]2)cc1)c1ccco1	0%	3.9*	0%	?	4µM*	8%
CC(C)CO/N=C1/C[C@@H](O)[C@@H](O)[C@@H]2[C@@H]3C(=O)N(C4CCCCC4)C(=O)[C@H]3CC[C@@H]12	1%[9.22 µM]	/	/	/	-2%[11.4 µM]	/
NC(N)=NC(N)=Nc1ccc(S(N)(=O)=O)cc1	3%[9.22 µM]	/	7%[9.22 µM]	/	1%[11.4 µM]	1%[9.17 µM]
COc1ccc(-n2c(=O)c(-c3cccs3)nc3cnc(Oc4ccccc4)nc32)cc1	9%	/	3%[9.22 µM]	/	0%[11.4 µM]	-7%
COc1ccccc1N=c1oc2cc(O)ccc2cc1C(=O)NCC1CCCO1 (stereo not given)	/	2.6*	1%	>77	-7%	0%
Cc1c(-c2nc(N)nc(Nc3ccccc3F)n2)oc2ccccc12	2%	/	0%	/	13µM*	7%
O=C(Nc1nc2c(s1)CCCC2)c1ccc2ncsc2c1	0%	/	/	/	3.2µM*	-2%
O=C(NC1=NC2CCCCC2N1)c1ccccc1 (stereo not given)	4%	?	0%	?	1.3µM*	-4%
C[C@@H](CNC1CCCCC1)OC(=O)c1ccccc1	1%[20.6 µM]	/	-2%[20.6 µM]	/	-4%[25.5 µM]	-5%[20.5 µM]
CCc1ccc(-c2cn3nc(C)c(C)nc3n2)cc1	/	1.5*	4%[20.6 µM]	/	1µM*	/
C=CCNc1ncnc2c1[nH]c1ccc(C)cc12	-3%[57.5 µM]	?	0%	?	10µM*	-4%
Cc1ccc(-c2nnc(-c3cccc(Br)c3)o2)cc1	/	/	-3%[20.6 µM]	/	-28%[25.5 µM]	/
Clc1ccccc1CNCC1CCC(CNCc2ccccc2Cl)CC1 (stereo not given)	/	/	1%	/	-19%	11%
NCCC[C@@H](CC(=O)N[C@@H]1CCCC[C@H]1C(=O)N[C@H](CC(=O)N[C@@H](CCC(=O)O)CC(=O)O)Cc1c[nH]c2ccccc12)NC(=O)C[C@H](Cc1ccccc1)NC(=O)[C@@H]1CNCC[C@H]1N	1%	/	/	/	/	/
c1ccc2c(c1)Cn1nnnc1-2	2%[57.5 µM]	>57	3%	>77	2%	-2%
N#C[C@@H](Cc1ccc(O)c(O)c1)C(=O)N1CCc2ccccc21	1%	/	-1%	/	1%	-6%
OCCOCCNc1ncnc2c1cnn2-c1ccccc1	/	>26	-4%[20.6 µM]	/	-11%[25.5 µM]	/
CC(C)C(=O)Nc1ccc(NC(=O)c2ccccn2)cn1	-4%	i	-2%	>77	13µM*	-2%
